L3MBTL1 inh: qHTS Assay for the Inhibitors of L3MBTL1; Potency, µM (titrated, usually from 57.1 µM), inactives show top-dose activity, negative = inhibition, usual class: inhibitors; Lethal(3)malignant brain tumor-like protein 1 (Homo sapiens), Q9Y468; AlphaScreen L3MBTL1–H3K9me1 peptide binding; 230,000 tested, 0.66% active; note: % is set by controls: 0 for no effect and ±100 for the full control effect; nearly all actives have a fitted effect of over 60% in size
Target sequence (Q9Y468 whole entry, looked up): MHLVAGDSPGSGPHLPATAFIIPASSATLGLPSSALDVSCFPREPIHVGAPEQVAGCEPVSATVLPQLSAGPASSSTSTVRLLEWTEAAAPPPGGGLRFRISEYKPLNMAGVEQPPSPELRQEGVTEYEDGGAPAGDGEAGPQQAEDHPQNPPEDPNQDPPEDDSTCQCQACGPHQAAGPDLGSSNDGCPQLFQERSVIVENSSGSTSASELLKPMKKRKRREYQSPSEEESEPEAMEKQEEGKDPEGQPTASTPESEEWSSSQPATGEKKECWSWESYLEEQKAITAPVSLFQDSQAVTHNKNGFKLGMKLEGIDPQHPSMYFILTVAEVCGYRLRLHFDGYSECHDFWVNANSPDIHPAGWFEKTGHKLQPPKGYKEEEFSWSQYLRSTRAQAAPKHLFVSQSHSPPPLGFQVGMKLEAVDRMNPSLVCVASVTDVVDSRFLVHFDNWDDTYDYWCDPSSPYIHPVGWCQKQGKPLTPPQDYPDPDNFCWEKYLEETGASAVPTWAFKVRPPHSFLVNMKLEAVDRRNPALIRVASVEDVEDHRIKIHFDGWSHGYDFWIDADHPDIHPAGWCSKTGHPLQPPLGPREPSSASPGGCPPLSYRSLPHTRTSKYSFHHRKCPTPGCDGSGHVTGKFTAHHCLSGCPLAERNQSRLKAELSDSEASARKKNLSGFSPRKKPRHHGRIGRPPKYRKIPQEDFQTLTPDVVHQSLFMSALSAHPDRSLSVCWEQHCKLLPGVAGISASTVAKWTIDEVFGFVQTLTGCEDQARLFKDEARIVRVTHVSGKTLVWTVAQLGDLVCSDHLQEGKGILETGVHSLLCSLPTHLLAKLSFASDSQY
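Displacement of a biotinylated histone H3(1-15) peptide monomethylated at Lys9 (75 nM) from L3MBTL1 (50 nM) was measured by AlphaScreen after a 30 min room-temperature compound incubation; cefsulodin titration served as intraplate control.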
GLS inhibitor: qHTS for Inhibitors of Glutaminase (GLS). GLS enzymatic activity, qHTS titration. 410,000 tested, 0.21% active. Potency, µM (titrated, usually from 45.5 µM), for the others: at the top dose activity change, negative = inhibition, most hits filed as inhibitors. Glutaminase kidney isoform, mitochondrial (Homo sapiens), O94925; note: % is set by controls: 0 for no effect and ±100 for the full control effect
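hKGA in 45 mM KH2PO4 pH 8.2, 0.02% Tween-20 with pin-transferred compounds; 1 mM L-glutamine (stock) plus glutamate oxidase/HRP/Amplex Red coupling added. Fluorescence read initially and after 30 min at RT.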
JMJD2A Tudor: qHTS Assay for Inhibitors of JMJD2A-Tudor Domain; AlphaScreen JMJD2A-Tudor / H3K4me3 peptide binding; Potency, µM (top dose mostly 114 µM), for the others: at the top dose activity change, negative = inhibition, usual class: inhibitors; Lysine-specific demethylase 4A (Homo sapiens), O75164; 390,000 tested, 4.4% active; AID 504339, 2011; note: % is set by controls: 0 for no effect and ±100 for the full control effect; nearly all actives have a fitted effect of over 50% in size
HP1b chromo inh: HTS for Inhibitors of HP1-beta Chromodomain Interactions with Methylated Histone Tails; Chromobox protein homolog 1 (Homo sapiens), P83916; AlphaScreen HP1-beta / biotin-H3K9me3 peptide binding; Potency, µM (top dose mostly 114 µM), for the others: at the top dose activity change, negative = inhibition, hits mostly inhibitors; 390,000 tested, 0.56% active; AID 540317, 2011; note: nearly all actives have a fitted effect of over 70% in size
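AlphaScreen: HP1-beta (50 nM) preformed 30 min with biotin-H3(1-18)K9me3 peptide (50 nM) in PBS pH 7.4, 0.01% Tween-20. Compound added for 30 min at RT, then streptavidin donor/nickel chelate acceptor beads (10 ug/mL) for 30 min.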
BAZ2B inh: qHTS Assay for Inhibitors of BAZ2B; AlphaScreen BAZ2B-H3K14Ac peptide displacement; Potency, µM (doses to about 114 µM), without a hit: top-dose activity change, negative = inhibition, usual class: inhibitors; 360,000 tested, 4.4% active; AID 504333, 2011; note: % is set by controls: 0 for no effect and ±100 for the full control effect; nearly all actives have a fitted effect of over 60% in size
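Compounds, titrated to a top concentration of 110 uM, were incubated 30 min at room temperature with preformed BAZ2B/acetyl-K14 H3 peptide complex (50 nM each). Proximity signal was measured by AlphaScreen after 20 min with beads.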
G9a block: qHTS Assay for Inhibitors of Histone Lysine Methyltransferase G9a; Potency, µM (series often up to 102 µM), for the others: top-dose activity, negative = inhibition, actives largely listed as inhibitors; AID 504332, 2011; G9a H3K9 monomethylation, AlphaScreen, 2 h; 350,000 tested, 8.8% active; Histone-lysine N-methyltransferase EHMT2 (Homo sapiens), Q96KQ7; note: % is set by controls: 0 for no effect and ±100 for the full control effect; nearly all actives have a fitted effect of over 75% in size
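G9a (20 nM) was preincubated 15 min with compound, then reacted 2 h at room temperature with 500 nM biotin-H3K9 peptide and 20 µM SAM. Monomethyl-H3K9 detected by AlphaScreen using anti-H3K9me1 antibody.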
Numbers without * were called inactive; ? = inconclusive; . = no result shown; [ ] = remark or other dose. Only some compounds are listed: those with a hit (about 10% of all), similar ones and a draw of the others. Calls come from the whole dose curve; as a rule, active = well fitted curve in the direction sought with a large enough effect; inconclusive = small, poorly fitted or top-dose-only effect, or another doubt; inactive = no such curve, though single readings can be large; an effect the other way counts as inactive or inconclusive. Potency is the fitted concentration of half-maximal effect.

SMILES | L3MBTL1 inh | GLS inhibitor | JMJD2A Tudor | HP1b chromo inh | BAZ2B inh | G9a block
Cc1[nH]c2ccccc2c1/C=N/Nc1ccccc1[N+](=O)[O-] | 18µM* | ? | 22µM* | 40µM* | 5.6µM* | 7.9µM*
CN(C)C(=O)c1ccc(NC(=O)COC(=O)C2CCN(S(=O)(=O)c3ccc4c(c3)OCCO4)CC2)cc1 | -1% | 10% | 1% | 29% | 6% | 40µM*
Cn1cc(S(=O)(=O)c2ccc(Cl)cc2)c(=O)c2cc(F)c(N3CCCC3)cc21 | . | 8% | -10% | 21% | 5% | -2%[59 µM]
CCc1nnc(NC(=O)C2CC(=O)N(CCc3ccc(F)cc3)C2)s1 (stereo unspecified) | . | -11% | -10% | -7% | -18% | ?
O=S(=O)(Nc1nc(-c2sccc2Cl)cs1)c1cc(Cl)ccc1Cl | -2% | 29% | 50µM* | ? | 50µM* | ?
COc1ccc(OC)c(CNC(=O)CCc2cn(C)c3ccccc23)c1 | . | 1% | ? | 4% | -28% | ?
Cc1cc(C)c(S(=O)(=O)c2ccc(F)cc2C)c(Cl)n1 | . | 16µM* | -2% | 45% | 11% | 18%[2.33 µM]
S=c1[nH]nc(CN2CCCCC2)n1-c1ccc(Cl)cc1 | . | 0% | 5% | 32% | -22% | 18µM*
CCOc1ccccc1NC(=O)CSC1=Nc2ccccc2C2=NC(CC(=O)NC3CCCCC3)C(=O)N12 (stereo unspecified) | . | -26% | -14% | 20% | -32% | -23%[59 µM]
O=C(/C=C/c1ccco1)N(Cc1ccc(F)cc1)C1CCS(=O)(=O)C1 (stereo unspecified) | 4% | -6% | -18% | 12% | -6% | .
Cc1csc(=O)n1CCC(=O)OCC(=O)NNC(=O)c1ccccc1 | -6% | 0% | 3% | 16% | -4% | 56µM*
CC1(C)CC(=O)C2=C(C1)OC1=C(C(=O)CC(C)(C)C1)C2c1ccc(O)c([N+](=O)[O-])c1 | . | 7% | -20% | 23% | -4% | -27%
COc1cccc(S(=O)(=O)N2CCN(c3nc(-c4cccs4)nc4ccccc34)CC2)c1 | . | . | -18% | 38% | . | .
Cc1ccc(C)c(S(=O)(=O)/N=C2\C=C(NS(=O)(=O)c3ccccc3)C(=O)c3ccccc32)c1 | . | 17% | 22µM* | ? | 10µM* | 14µM*
COc1ccc(C2(O)CN(c3ccccc3)C3=[N+]2CCS3)cc1OC (stereo unspecified) | -28% | -12% | -4% | 28% | 71µM* | -19%
Cc1ccc2[nH]c3c(c2c1)CN(C(=O)CN1CCCCC1)CC3 | . | 11% | -14% | 14% | ? | 50µM*
COc1ccccc1-n1c(CNC(=O)c2cccc([N+](=O)[O-])c2C)n[nH]c1=S | . | -5% | 20µM* | 37% | -6% | ?
Cc1ccc(Cl)cc1-n1ncc2c(Nc3ccc4c(c3)OCCO4)ncnc21 | . | -1% | -7% | 19% | -3% | 8%[59 µM]
Cc1cc(C)cc(NC(=O)c2nccnc2C(=O)O)c1 | . | 1% | 79µM* | 6% | ? | 25µM*
COC(=O)c1cc(NC(=O)c2cccnc2)cc(C(=O)OC)c1 | 8% | -2% | -8% | 40% | -15% | -1%
O=C(O)c1nc2ccccc2nc1C(=O)O | -1% | -11% | 20µM* | -20% | 79µM* | ?
CO/N=C\CC(=O)Nc1ccc(Cl)cc1Cl | 9% | ? | 14µM* | 3% | 7% | 10%[59 µM]
COc1cc(/C=C(\CC(=O)O)c2nc3ccccc3s2)cc(OC)c1O | -9% | ? | 16µM* | 12% | -26% | 14µM*
COc1cc(OC)c(-c2nnc3n(CCc4ccccc4)c(=O)c4ccccc4n23)cc1OC | -9% | . | . | . | 3% | -11%
CCc1cccc(C)c1NC(=O)c1cc(C)nc2c1c(C)nn2-c1cccc(Cl)c1C | . | 4% | 3% | 27% | 7%[57.1 µM] | -4%[59 µM]
